# In PubChem BioAssay AID720603 (Broad Institute, 2013):
# Results with a measured potency or affinity are listed apart. Inconclusive results are not listed. The source made the active and inactive calls.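 Rule for the calls: active = every test run gave an active call, each with a potency at or below twice the top valid dose; inconclusive = test runs disagree, or curve fits are weak or unclear; inactive = every test run inactive, including wrong-way signal.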
# Test: C2C12 myoblast ATP-based viability loss, dose response, cytotoxicity control for HRAS target identification, cell-based, CellTiter-Glo ATP luminescence, 8/24/48 h, dry powder (AID 720603)
smiles,measurement,value
Cc1onc(C(=O)N2CCN(C(c3ccncc3)c3ccncc3)CC2)c1[N+](=O)[O-],outcome,inactive
